Assay outcomes from PubChem BioAssay.
PAFAH1B3 FP inh – blocks human PAF acetylhydrolase 1B catalytic subunit 3; inhibition, % at 3.39 µM; AID 492972; hit rate 0.28% among 340,000; recombinant PAFAH1B3, FP-rhodamine probe, fluorescence polarization;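 active means inhibition above the screen-wide average of all tested compounds plus 3 SD, cut at about 25% in these data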;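 further: 0% = enzyme with DMSO only and 100% = wells lacking PAFAH1B3 protein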
Target sequence (Q15102 whole entry, looked up): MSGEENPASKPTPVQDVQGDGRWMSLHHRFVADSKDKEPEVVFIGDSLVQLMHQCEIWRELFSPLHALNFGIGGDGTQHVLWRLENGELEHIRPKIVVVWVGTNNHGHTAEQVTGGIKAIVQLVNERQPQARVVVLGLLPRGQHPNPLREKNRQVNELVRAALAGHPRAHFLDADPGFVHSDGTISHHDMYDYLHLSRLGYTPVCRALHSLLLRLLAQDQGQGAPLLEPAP
PAFAH1B2 inh – inhibitors of human PAFAH1B2; P68402; recombinant PAFAH1B2, FP-rhodamine activity probe, fluorescence polarization; inhibition, % at 3.39 µM; hit rate 1.2% among 340,000;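 active means inhibition above the mean of all tested compounds plus 3 SD, cut at about 24% in these data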;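 further: 0% = enzyme with DMSO and 100% = wells lacking PAFAH1B2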
HTRA1 inhibitor – blocks human HTRA1 serine peptidase. Q92743. recombinant HTRA1, FP-rhodamine activity-based probe, fluorescence polarization. inhibition, % at 5.96 µM. hit rate 0.5% among 340,000; in the data active means inhibition above about 36%;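 further: 0% = enzyme with DMSO and 100% = wells lacking enzyme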
pPAFAH inh – inhibitors of human plasma PAF acetylhydrolase (pPAFAH). hit rate 1.5% among 330,000. inhibition, % at 3.39 µM. recombinant pPAFAH, FP-rhodamine probe fluorescence polarization. Q13093;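 active means inhibition above the mean inhibition across the screen plus 3 SD, cut at about 25% in these data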;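 further: inhibitors block binding of the rhodamine activity-based probe so polarization drops; 0% = enzyme with DMSO and 100% = wells lacking pPAFAH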
Target sequence (Q13093 whole entry, looked up): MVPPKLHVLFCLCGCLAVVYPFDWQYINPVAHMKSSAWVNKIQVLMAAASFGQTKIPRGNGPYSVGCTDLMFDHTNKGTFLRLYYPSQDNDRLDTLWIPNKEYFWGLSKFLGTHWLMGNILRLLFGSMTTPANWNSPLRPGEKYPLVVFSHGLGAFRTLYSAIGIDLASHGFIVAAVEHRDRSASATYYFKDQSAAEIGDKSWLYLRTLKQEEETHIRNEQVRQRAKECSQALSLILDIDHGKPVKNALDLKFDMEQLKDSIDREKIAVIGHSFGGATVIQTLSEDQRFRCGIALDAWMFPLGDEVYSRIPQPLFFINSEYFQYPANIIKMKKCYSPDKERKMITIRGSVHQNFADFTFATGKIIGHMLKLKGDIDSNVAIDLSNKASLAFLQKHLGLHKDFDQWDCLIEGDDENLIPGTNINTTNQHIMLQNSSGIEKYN
DAGLB inhibitor – blocks human DAGLB lipase activity; Q8NCG7; inhibition, % at 5.17 µM; hit rate 0.059% among 340,000; AID 504411; HEK293T DAGLB membrane lysate, EnzChek fluorogenic substrate; in the data active means inhibition above about 34%;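 further: 0% = enzyme with vehicle and 100% = wells lacking enzyme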
PAFAH2 inh – inhibitors of human PAFAH2 | inhibition, % at 3.39 µM | hit rate 0.99% among 340,000 | recombinant PAFAH2, FP-rhodamine activity probe, fluorescence polarization | Q99487;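 active means inhibition above the mean over all tested compounds plus 3 SD, cut at about 30% in these data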;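 further: inhibitors block probe labeling of enzyme so polarization drops; 0% = enzyme with DMSO and 100% = wells lacking PAFAH2 protein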
* = called active by the depositor. Most compounds without a hit are left out; they make up all but 2.8% or so of the library.

Cc1cccc(-c2nc3sc(C)cc3c(=O)o2)c1 was read as PAFAH1B3 FP inh -6.2, PAFAH1B2 inh -5.5, HTRA1 inhibitor -11.5, pPAFAH inh 33.1*, DAGLB inhibitor -4.0 and PAFAH2 inh 73.5*.
Cc1ccc(C2C(C#N)=C(N)Oc3cc(N)ccc32)cc1 (stereo not drawn) was read as PAFAH1B3 FP inh -1.8, PAFAH1B2 inh 5.4, HTRA1 inhibitor 11.3, pPAFAH inh 26.7*, DAGLB inhibitor 1.8 and PAFAH2 inh -1.4.
CCN(CC(=O)NCc1cccs1)S(=O)(=O)c1cccc(Br)c1 was read as PAFAH1B3 FP inh -2.8, PAFAH1B2 inh 1.0, HTRA1 inhibitor -1.7, pPAFAH inh 4.4, DAGLB inhibitor -2.2 and PAFAH2 inh 2.5.
CC(C)c1nnc(SCC(=O)NC2CCCC2)n1C was read as PAFAH1B3 FP inh -4.0, PAFAH1B2 inh 6.2, HTRA1 inhibitor 10.8, pPAFAH inh -2.6, DAGLB inhibitor 2.2 and PAFAH2 inh 4.8.
Screening O=[N+]([O-])c1cc(-c2cnc3ccccc3n2)ccc1Oc1ccc(Br)cc1 returned PAFAH1B3 FP inh 2.2, PAFAH1B2 inh 54.1*, HTRA1 inhibitor -1.3, pPAFAH inh 4.6, DAGLB inhibitor -24.0 and PAFAH2 inh -6.9.
For CCn1c(=O)c(C(=O)NCc2ccccc2)c(O)c2ccccc21 the results were PAFAH1B3 FP inh 8.3, PAFAH1B2 inh 2.1, HTRA1 inhibitor -4.0, pPAFAH inh 4.8, DAGLB inhibitor -15.4 and PAFAH2 inh -3.4.
For CN(CC(=O)NC(=O)NC1CCCCC1)CC(=O)Nc1ccc(Cl)cc1 the results were PAFAH1B3 FP inh 1.8, PAFAH1B2 inh 24.4*, HTRA1 inhibitor -6.0, pPAFAH inh 4.5, DAGLB inhibitor -1.8 and PAFAH2 inh 1.0.
Screening COc1ccc(N2CCN(CCCNC(=O)C(=O)c3c(C)n(C)c4ccccc34)CC2)cc1 returned PAFAH1B3 FP inh -0.2, PAFAH1B2 inh 1.6, HTRA1 inhibitor 2.0, pPAFAH inh -0.4, DAGLB inhibitor -1.2 and PAFAH2 inh 3.3.
For C[C@@H]1CN([C@H](C)CO)C(=O)c2cccc(NC(=O)NC3CCCCC3)c2O[C@@H]1CN(C)C(=O)Nc1ccc(C(F)(F)F)cc1 the results were PAFAH1B3 FP inh 12.7, PAFAH1B2 inh 64.3*, HTRA1 inhibitor -49.7, pPAFAH inh 7.4, DAGLB inhibitor 1.5 and PAFAH2 inh 3.8.
`Cc1ccccc1NS(=O)(=O)c1ccc(OCC(=O)NCc2cccnc2)cc1` gave PAFAH1B3 FP inh 5.4, PAFAH1B2 inh 7.1, HTRA1 inhibitor 2.1, pPAFAH inh 33.5*, DAGLB inhibitor -1.2 and PAFAH2 inh -0.6.
`O=C(O)CNC(=O)C12CC3CC(CC(Cl)(C3)C1)C2` gave PAFAH1B3 FP inh 6.7, PAFAH1B2 inh 32.8*, HTRA1 inhibitor 2.5, pPAFAH inh 2.2, DAGLB inhibitor 0.8 and PAFAH2 inh 0.4.
COc1cc2ncnc(N[C@H](C)c3ccccc3)c2cc1OC was read as PAFAH1B3 FP inh 7.1, PAFAH1B2 inh 1.0, HTRA1 inhibitor -3.7, pPAFAH inh 4.3, DAGLB inhibitor -1.6 and PAFAH2 inh 2.1.
CC(C)CCNC(=O)C1CCC(=O)N1CCc1ccccc1 (stereo not drawn) was read as PAFAH1B3 FP inh -4.6, PAFAH1B2 inh 6.2, HTRA1 inhibitor 1.9, pPAFAH inh -0.4, DAGLB inhibitor 1.2 and PAFAH2 inh -3.0.
Screening O=[N+]([O-])c1cc(-n2cnnn2)ccc1N1CCC(Cc2ccccc2)CC1 returned PAFAH1B3 FP inh 2.9, PAFAH1B2 inh 6.2, HTRA1 inhibitor -7.8, pPAFAH inh 27.9*, DAGLB inhibitor 7.2 and PAFAH2 inh -0.1.
Screening N=c1c(S(=O)(=O)c2ccc(Br)cc2)cc2c(=O)n3ccccc3nc2n1CCN1CCOCC1 returned PAFAH1B3 FP inh -4.2, PAFAH1B2 inh 40.7*, HTRA1 inhibitor -11.3, DAGLB inhibitor 2.3 and PAFAH2 inh 5.5.
O=C(CCSc1ccc(F)cc1)NNC(=O)c1ccc([N+](=O)[O-])cc1 was read as PAFAH1B3 FP inh 2.4, PAFAH1B2 inh 28.5*, HTRA1 inhibitor -5.3, pPAFAH inh 6.0, DAGLB inhibitor -2.1 and PAFAH2 inh 0.1.
Screening Cc1ccccc1CS(=O)(=O)Cc1ccc(C(=O)NCc2ccco2)o1 returned PAFAH1B3 FP inh 1.4, PAFAH1B2 inh 2.0, HTRA1 inhibitor -3.6, pPAFAH inh 24.8*, DAGLB inhibitor 0.4 and PAFAH2 inh -3.0.
`COC(=O)c1[nH]c2ccc(Cl)cc2c1NC(=O)c1ccccc1[N+](=O)[O-]` gave PAFAH1B3 FP inh 4.5, PAFAH1B2 inh 0.4, HTRA1 inhibitor 4.3, pPAFAH inh 0.7, DAGLB inhibitor 0.4 and PAFAH2 inh 1.4.
`C[C@H](CO)N1C[C@H](C)[C@@H](CN(C)C(=O)Nc2ccccc2)Oc2c(NC(=O)Nc3ccc(C(F)(F)F)cc3)cccc2C1=O` gave PAFAH1B3 FP inh 6.5, PAFAH1B2 inh 35.9*, HTRA1 inhibitor -59.1, pPAFAH inh -2.5, DAGLB inhibitor 1.0 and PAFAH2 inh -13.5.
Screening N#Cc1ccsc1NC(=O)CSc1nncs1 returned PAFAH1B3 FP inh 12.7, PAFAH1B2 inh 2.7, HTRA1 inhibitor 9.9, pPAFAH inh 10.8, DAGLB inhibitor -2.1 and PAFAH2 inh 13.4.
For S=c1[nH]c2cc(-c3ccccc3)ccc2o1 the results were PAFAH1B3 FP inh 4.1, PAFAH1B2 inh 5.4, HTRA1 inhibitor 7.9, pPAFAH inh 11.9, DAGLB inhibitor 0.6 and PAFAH2 inh -1.6.
`CCOC(=O)c1ccc2c(c1)C1C=CCC1C(C(=O)O)N2` (stereo not drawn) gave pPAFAH inh 83.0*.
For Cc1ccc(S(=O)(=O)N2CCN(C(=O)c3ccccc3Cc3ccccc3)CC2)c(C)c1 the results were PAFAH1B3 FP inh -1.5, PAFAH1B2 inh 27.4*, HTRA1 inhibitor -29.2, pPAFAH inh 4.3, DAGLB inhibitor -1.4 and PAFAH2 inh -0.5.
`CCN(CC)S(=O)(=O)c1cc(C(=O)OCC(=O)NC2CCCc3ccccc32)ccc1C` (stereo not drawn) gave PAFAH1B3 FP inh 7.0, PAFAH1B2 inh 1.1, HTRA1 inhibitor -19.7, pPAFAH inh 26.9*, DAGLB inhibitor 1.2 and PAFAH2 inh 67.4*.
`CCC(=O)Nc1c(C#N)c2nc3ccccc3nc2n1C1CCCCC1` gave PAFAH1B3 FP inh 1.4, PAFAH1B2 inh -0.5, HTRA1 inhibitor -9.3, pPAFAH inh 4.1, DAGLB inhibitor 2.9 and PAFAH2 inh -1.0.
For CCCN1C=CC(=C/C=C(\C#N)C(=O)OCC)C=C1 the results were pPAFAH inh -2.2.
N#CC1=C(N)Oc2c(ccc3cccnc23)C1c1cccnc1 (stereo not drawn) was read as PAFAH1B3 FP inh 9.9, PAFAH1B2 inh 2.0, HTRA1 inhibitor 14.4, pPAFAH inh 10.1, DAGLB inhibitor 1.3 and PAFAH2 inh 8.1.
